Data on 3 molecules can be found in PubChem BioAssay (EPA / NIEHS).

Common to all, as to conditions: mRNA level, 48 h; actives raise or lower the signal
Read-out in experiment [1]: Lipoprotein lipase (LPL), LPL (gene 4023)
The experiment is described as follows: LTEA_HepaRG_LPL: Life Technologies and Expression Analysis (LTEA) Assay for Lipoprotein lipase (LPL) using HepaRG (AID 2283515). In outline: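 Differentiated HepaRG cells, plated 48 h, then exposed 48 h in serum-free induction medium to 8 concentrations (top 100 uM, half-log steps) in 0.5% DMSO, duplicate. LPL mRNA measured by qRT-PCR, normalized to ACTB, GAPDH and POLR2A.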

Read-out in experiment [2]: MicroRNA 122 (MIR122), gene 406906
The experiment is described as follows: LTEA_HepaRG_MIR122: Life Technologies and Expression Analysis (LTEA) Assay for MicroRNA 122 (MIR122) using HepaRG (AID 2283516). Further: the transcript read is the microRNA miR-122. In outline: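 Differentiated human HepaRG cells in serum-free induction medium exposed 48 h to 8 half-log concentrations from 100 uM in 0.5% DMSO, duplicate. MIR122 quantified by Fluidigm TaqMan qRT-PCR, normalised to ACTB, GAPDH, POLR2A; fold change fitted bidirectionally versus DMSO.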

Read-out in experiment [3]: matrix metalloproteinase-10 (MMP10), MMP10 (gene 4319)
The experiment is described as follows: LTEA_HepaRG_MMP10: Life Technologies and Expression Analysis (LTEA) Assay for matrix metalloproteinase-10 (MMP10) using HepaRG (AID 2283517). In outline:
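Differentiated HepaRG cells in serum-free induction medium exposed 48 h in duplicate to 8-point half-log series up to 100 uM in 0.5% DMSO. mRNA quantified by qRT-PCR, normalised to ACTB, GAPDH, POLR2A; bidirectional fit versus DMSO.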

Read-out in a further experiment: MYC, MYC (gene 4609)
Nature of the experiment: LTEA_HepaRG_MYC: Life Technologies and Expression Analysis (LTEA) Assay for MYC using HepaRG (AID 2283518). In short, it runs like this:
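Differentiated human HepaRG cells, plated 48 h then switched to serum-free induction medium, were exposed in duplicate for 48 h to 8-point half-log series up to 100 uM in 0.5% DMSO. MYC mRNA measured by qRT-PCR, normalized to ACTB/GAPDH/POLR2A.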

Read-out in experiment [4]: matrix metalloproteinase-3 (MMP3), MMP3 (gene 4314)
The experiment is described as follows: LTEA_HepaRG_MMP3: Life Technologies and Expression Analysis (LTEA) Assay for matrix metalloproteinase-3 (MMP3) using HepaRG (AID 2283519). In outline: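 HepaRG cells (~100,000/well) in serum-free induction medium were dosed in duplicate for 48 h with an 8-point half-log series from 100 uM, 0.5% DMSO. MMP3 mRNA was quantified by Fluidigm TaqMan qRT-PCR, normalized to three housekeeping genes.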

Read-out in experiment [5]: Paternally Expressed 10 (PEG10), PEG10 (gene 23089)
The experiment is described as follows: LTEA_HepaRG_PEG10: Life Technologies and Expression Analysis (LTEA) Assay for Paternally Expressed 10 (PEG10) using HepaRG (AID 2283520). In outline: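 Differentiated HepaRG cells exposed 48 h in serum-free induction medium to eight half-log concentrations topping at 100 uM, 0.5% DMSO, in duplicate. PEG10 mRNA quantified by TaqMan qRT-PCR, normalized to ACTB, GAPDH and POLR2A; bidirectional fit versus DMSO.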

Read-out in experiment [6]: Protein phosphatase 2A (PPP2R4), PTPA (gene 5524)
Nature of the experiment: LTEA_HepaRG_PPP2R4: Life Technologies and Expression Analysis (LTEA) Assay for Protein phosphatase 2A (PPP2R4) using HepaRG (AID 2283522). In outline:
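Differentiated human HepaRG cells in serum-free induction medium were exposed 48 h to 8 concentrations (top 100 µM, half-log steps, duplicate) in 0.5% DMSO. PPP2R4 mRNA was measured by TaqMan qRT-PCR, normalised to ACTB, GAPDH and POLR2A, and fitted bidirectionally versus DMSO.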

Read-out in experiment [7]: Phosphatase and tensin (PTEN), PTEN (gene 5728)
The experiment is described as follows: LTEA_HepaRG_PTEN: Life Technologies and Expression Analysis (LTEA) Assay for Phosphatase and tensin (PTEN) using HepaRG (AID 2283523). In short, it runs like this:
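HepaRG cells, 48 h after plating, exposed in duplicate for 48 h in serum-free induction medium to 8 half-log concentrations up to 100 uM (0.5% DMSO). PTEN mRNA by qRT-PCR, normalized to ACTB, GAPDH, POLR2A; bidirectional fit versus DMSO.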

Read-out in experiment [8]: solute carrier (SLC22A1), SLC22A1 (gene 6580)
The experiment is described as follows: LTEA_HepaRG_SLC22A1: Life Technologies and Expression Analysis (LTEA) Assay for solute carrier (SLC22A1) using HepaRG (AID 2283524). In outline:
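Differentiated human HepaRG cells in serum-free induction medium, exposed 48 h in duplicate to 8-point half-log series from 100 µM top in 0.5% DMSO. SLC22A1 mRNA by TaqMan qRT-PCR normalized to ACTB, GAPDH, POLR2A; bidirectional fit versus DMSO.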

Read-out in experiment [9]: Pyruvate Dehydrogenase Kinase 4 (PDK4), PDK4 (gene 5166)
Nature of the experiment: LTEA_HepaRG_PDK4: Life Technologies and Expression Analysis (LTEA) Assay for Pyruvate Dehydrogenase Kinase 4 (PDK4) using HepaRG (AID 2283525). In short, it runs like this: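 HepaRG cells plated 48 h, then switched to serum-free induction medium and exposed in duplicate for 48 h to 8 half-log concentrations from 100 uM in 0.5% DMSO. PDK4 mRNA measured by qRT-PCR, normalized to ACTB, GAPDH and POLR2A; bidirectional fit versus DMSO.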

Read-out in experiment [10]: NAD(P)H dehydrogenase [quinone] 1 (NQO1), NQO1 (gene 1728)
Nature of the experiment: LTEA_HepaRG_NQO1: Life Technologies and Expression Analysis (LTEA) Assay for NAD(P)H dehydrogenase [quinone] 1 (NQO1) using HepaRG (AID 2283526). In short, it runs like this: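 Differentiated human HepaRG cells in serum-free induction medium, dosed in duplicate for 48 h at 8 half-log concentrations up to 100 uM in 0.5% DMSO. NQO1 mRNA by qRT-PCR normalized to ACTB, GAPDH, POLR2A; bidirectional fit versus DMSO baseline.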

Read-out in experiment [11]: Nuclear factor erythroid 2-related factor 2 (Homo sapiens) (UniProt Q16236)
The experiment is described as follows: LTEA_HepaRG_NFE2L2: Life Technologies and Expression Analysis (LTEA) Assay for Nuclear factor erythroid 2-related factor 2 (NFE2L2) Transcription Factor using HepaRG (AID 2283527).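 Further: TaqMan qRT-PCR transcript level normalised to ACTB GAPDH and POLR2A housekeeping genes.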 In outline:
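Differentiated human HepaRG cells, serum-free induction medium, exposed 48 h in duplicate to eight half-log concentrations up to 100 uM in 0.5% DMSO. NFE2L2 mRNA by Fluidigm TaqMan qRT-PCR, normalised to ACTB, GAPDH, POLR2A; bidirectional change versus DMSO.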

Read-out in experiment [12]: succinate dehydrogenase complex iron sulfur subunit B (SDHB), SDHB (gene 6390)
Nature of the experiment: LTEA_HepaRG_SDHB: Life Technologies and Expression Analysis (LTEA) Assay for succinate dehydrogenase complex iron sulfur subunit B (SDHB) using HepaRG (AID 2283528). In outline:
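HepaRG cells (~100,000/well, plated 48 h) exposed in duplicate for 48 h in serum-free induction medium to 8-point half-log series from 100 uM in 0.5% DMSO; mRNA by qRT-PCR normalised to ACTB, GAPDH, POLR2A; bidirectional fit versus DMSO.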

Read-out in experiment [13]: Signal transducer and activator of transcription 3 (Homo sapiens) (UniProt P40763)
The experiment is described as follows: LTEA_HepaRG_STAT3: Life Technologies and Expression Analysis (LTEA) Assay for Signal transducer and activator of transcription (STAT3) using HepaRG (AID 2283529). In short, it runs like this: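 Differentiated HepaRG cells, serum-free induction medium, dosed 48 h in duplicate, 8 half-log concentrations from 100 uM in 0.5% DMSO. STAT3 mRNA by qRT-PCR, normalised to ACTB, GAPDH, POLR2A; bidirectional fit versus DMSO.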

Read-out in experiment [14]: solute carrier (SLCO1B1), SLCO1B1 (gene 10599)
The experiment is described as follows: LTEA_HepaRG_SLCO1B1: Life Technologies and Expression Analysis (LTEA) Assay for solute carrier (SLCO1B1) using HepaRG (AID 2283530). In short, it runs like this: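 Differentiated human HepaRG cells, plated 48 h, switched to serum-free induction medium and exposed in duplicate for 48 h to 8 half-log concentrations (top 100 uM) in 0.5% DMSO. SLCO1B1 mRNA by TaqMan qRT-PCR, normalized to ACTB/GAPDH/POLR2A.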

Read-out in experiment [15]: sulfotransferase 2A1 (SULT2A1), SULT2A1 (gene 6822)
Nature of the experiment: LTEA_HepaRG_SULT2A1: Life Technologies and Expression Analysis (LTEA) Assay for sulfotransferase 2A1 (SULT2A1) using HepaRG (AID 2283531). In short, it runs like this:
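Differentiated human HepaRG cells in serum-free induction medium were exposed for 48 h to eight half-log concentrations (top 100 uM, 0.5% DMSO). SULT2A1 mRNA was measured by qRT-PCR, normalized to ACTB, GAPDH and POLR2A, and fitted bidirectionally against DMSO.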

Read-out in experiment [16]: Transforming Growth Factor (TGFA), TGFA (gene 7039)
Nature of the experiment: LTEA_HepaRG_TGFA: Life Technologies and Expression Analysis (LTEA) Assay for Transforming Growth Factor (TGFA) using HepaRG (AID 2283532). In short, it runs like this: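 Differentiated HepaRG cells exposed 48 hours in serum-free induction medium, 0.5% DMSO vehicle, 8-point half-log series from 100 uM, in duplicate. TGFA mRNA by TaqMan qRT-PCR, normalised to ACTB, GAPDH, POLR2A; bidirectional fit versus DMSO.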

Read-out in experiment [17]: Transforming Growth Factor (TGFB1), TGFB1 (gene 7040)
Nature of the experiment: LTEA_HepaRG_TGFB1: Life Technologies and Expression Analysis (LTEA) Assay for Transforming Growth Factor (TGFB1) Transporter using HepaRG (AID 2283533). In short, it runs like this: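 Differentiated human HepaRG cells in serum-free induction medium were exposed in duplicate for 48 h to eight concentrations (top 100 uM, half-log steps, 0.5% DMSO). TGFB1 mRNA was quantified by qRT-PCR, normalized to ACTB, GAPDH, POLR2A, and fitted bidirectionally against DMSO.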

Read-out in a further experiment: TIMP1, TIMP1 (gene 7076)
Nature of the experiment: LTEA_HepaRG_TIMP1: Life Technologies and Expression Analysis (LTEA) Assay for TIMP1 using HepaRG (AID 2283534).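 Further: TaqMan qRT-PCR signal normalized to ACTB GAPDH and POLR2A housekeeping genes.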 In outline:
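Differentiated human HepaRG cells in serum-free induction medium were exposed 48 h to chemicals (8 half-log concentrations, top 100 uM, 0.5% DMSO). TIMP1 mRNA was quantified by TaqMan qRT-PCR, normalized to ACTB/GAPDH/POLR2A; bidirectional fit versus DMSO.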

Read-out in experiment [18]: Nuclear factor NF-kappa-B p105 subunit (Homo sapiens) (UniProt P19838)
Nature of the experiment: LTEA_HepaRG_NFKB1: Life Technologies and Expression Analysis (LTEA) Assay for Nuclear Factor Kappa B Subunit 1 (NFKB1) using HepaRG (AID 2283521).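 Further: TaqMan qRT-PCR transcript normalised to ACTB GAPDH and POLR2A housekeeping genes.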 In outline: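 Differentiated human HepaRG cells in serum-free induction medium with 0.5% DMSO were exposed for 48 h to eight half-log concentrations, top 100 uM, in duplicate. NFKB1 mRNA measured by Fluidigm TaqMan qRT-PCR, normalised to ACTB, GAPDH and POLR2A; bidirectional fit versus DMSO.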

Structures are written as SMILES. The source made the active and inactive calls. How the source made its calls: active means hit-call score of the fitted dose curve at least 0.9, where 1 is the maximum; inactive means score below 0.9.

Chain of Signal transducer and activator of transcription 3 (Homo sapiens) (P40763 whole entry, looked up): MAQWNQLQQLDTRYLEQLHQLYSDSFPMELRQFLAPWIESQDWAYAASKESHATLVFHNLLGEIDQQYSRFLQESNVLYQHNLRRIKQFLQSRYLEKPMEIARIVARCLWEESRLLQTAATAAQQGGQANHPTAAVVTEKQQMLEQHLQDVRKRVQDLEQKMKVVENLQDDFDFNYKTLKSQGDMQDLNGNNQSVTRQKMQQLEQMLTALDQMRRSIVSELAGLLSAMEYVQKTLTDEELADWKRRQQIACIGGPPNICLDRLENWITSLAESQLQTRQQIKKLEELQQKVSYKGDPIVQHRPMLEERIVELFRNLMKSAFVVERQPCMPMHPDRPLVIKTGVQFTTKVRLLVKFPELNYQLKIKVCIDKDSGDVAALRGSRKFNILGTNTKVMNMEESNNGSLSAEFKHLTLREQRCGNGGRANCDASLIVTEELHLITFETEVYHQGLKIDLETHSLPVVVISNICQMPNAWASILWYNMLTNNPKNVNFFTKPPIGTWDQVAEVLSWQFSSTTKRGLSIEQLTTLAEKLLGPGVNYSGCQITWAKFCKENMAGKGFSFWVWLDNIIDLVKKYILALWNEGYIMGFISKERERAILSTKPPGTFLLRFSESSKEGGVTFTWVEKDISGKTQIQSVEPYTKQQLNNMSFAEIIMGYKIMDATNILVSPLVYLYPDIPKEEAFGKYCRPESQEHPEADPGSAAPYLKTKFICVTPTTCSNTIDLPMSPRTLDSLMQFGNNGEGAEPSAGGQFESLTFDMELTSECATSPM
Chain of Nuclear factor erythroid 2-related factor 2 (Homo sapiens) (Q16236 whole entry, looked up): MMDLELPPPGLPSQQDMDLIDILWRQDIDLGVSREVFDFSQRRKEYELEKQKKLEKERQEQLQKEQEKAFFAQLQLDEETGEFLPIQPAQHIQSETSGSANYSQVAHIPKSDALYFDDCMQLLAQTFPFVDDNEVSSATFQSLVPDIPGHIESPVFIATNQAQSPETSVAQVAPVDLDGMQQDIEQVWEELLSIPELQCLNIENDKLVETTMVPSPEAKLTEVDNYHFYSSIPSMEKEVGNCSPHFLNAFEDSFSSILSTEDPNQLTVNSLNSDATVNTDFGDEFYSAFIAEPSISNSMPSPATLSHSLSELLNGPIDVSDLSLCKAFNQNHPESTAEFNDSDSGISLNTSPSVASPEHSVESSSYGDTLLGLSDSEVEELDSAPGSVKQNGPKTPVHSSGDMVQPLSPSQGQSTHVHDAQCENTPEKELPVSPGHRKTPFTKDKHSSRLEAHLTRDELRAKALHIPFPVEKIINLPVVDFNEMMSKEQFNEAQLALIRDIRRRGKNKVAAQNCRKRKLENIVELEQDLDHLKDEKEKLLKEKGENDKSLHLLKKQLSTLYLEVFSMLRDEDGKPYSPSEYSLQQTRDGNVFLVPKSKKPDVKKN
Chain of Nuclear factor NF-kappa-B p105 subunit (Homo sapiens) (P19838 whole entry, looked up): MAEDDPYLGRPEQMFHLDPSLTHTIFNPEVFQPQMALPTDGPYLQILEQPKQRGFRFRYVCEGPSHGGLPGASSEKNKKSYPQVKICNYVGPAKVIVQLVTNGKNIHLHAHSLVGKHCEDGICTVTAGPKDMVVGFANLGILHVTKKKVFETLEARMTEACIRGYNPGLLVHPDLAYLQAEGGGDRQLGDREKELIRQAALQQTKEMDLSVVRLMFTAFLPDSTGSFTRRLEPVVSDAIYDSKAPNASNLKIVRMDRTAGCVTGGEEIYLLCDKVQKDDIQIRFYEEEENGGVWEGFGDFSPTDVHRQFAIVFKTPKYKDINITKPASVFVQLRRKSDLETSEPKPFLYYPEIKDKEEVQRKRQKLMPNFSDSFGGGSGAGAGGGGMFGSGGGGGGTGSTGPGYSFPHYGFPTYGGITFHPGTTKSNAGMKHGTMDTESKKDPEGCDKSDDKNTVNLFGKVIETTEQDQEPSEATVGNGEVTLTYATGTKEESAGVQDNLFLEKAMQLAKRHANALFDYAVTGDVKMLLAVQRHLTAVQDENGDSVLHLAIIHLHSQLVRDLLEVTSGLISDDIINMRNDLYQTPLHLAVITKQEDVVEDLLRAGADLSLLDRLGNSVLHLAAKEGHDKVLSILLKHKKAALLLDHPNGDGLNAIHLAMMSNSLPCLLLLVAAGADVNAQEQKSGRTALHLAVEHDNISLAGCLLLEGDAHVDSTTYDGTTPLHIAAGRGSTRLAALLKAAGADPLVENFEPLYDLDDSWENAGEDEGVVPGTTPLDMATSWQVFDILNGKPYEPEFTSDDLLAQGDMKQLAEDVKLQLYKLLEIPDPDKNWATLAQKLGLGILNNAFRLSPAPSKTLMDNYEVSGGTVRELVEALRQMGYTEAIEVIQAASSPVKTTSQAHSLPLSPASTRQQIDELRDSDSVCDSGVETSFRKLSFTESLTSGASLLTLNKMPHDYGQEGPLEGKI

Turning to `CCCCNC(=O)OCC#CI`, the outcome in experiment [1] is “inactive”; in [2], “inactive”; in experiment [3], “inactive”; in the experiment with MYC, MYC (gene 4609), “inactive”; in [4], “inactive”; in experiment [5], “inactive”. The call in [6], in [7], in experiment [8], in [9], in [10] and in experiment [11] was inactive. Besides, the outcome in [12] was “inactive”; in experiment [13], “inactive”; in [16] it was “inactive”; in experiment [17] it was “inactive”; with TIMP1, TIMP1 (gene 7076), “inactive”. The AC50 in experiment [14] and in experiment [15] was 50 µM (active) in each case.

On to `CCCCNC(=O)n1c(NC(=O)OC)nc2ccccc21`, for which the outcome was “inactive” in experiment [1]; “inactive” in experiment [2]; “inactive” in experiment [3]; “inactive” with MYC, MYC (gene 4609); “inactive” in experiment [4]; “inactive” in experiment [5]. Further, the molecule was called inactive in [18], in experiment [6], in [7], in [8], in experiment [9] and in [10]. Also, the call in [11], in experiment [12], in experiment [13], in experiment [14], in experiment [15] and in experiment [16] was inactive. Further, the outcome in experiment [17] was “inactive”; with TIMP1, TIMP1 (gene 7076) it was “inactive”.

With `C=CC1(C)OC(=O)N(c2cc(Cl)cc(Cl)c2)C1=O` (stereo not drawn), the outcome in experiment [2] was “inactive”; in experiment [3], “inactive”; in the experiment with MYC, MYC (gene 4609), “inactive”; in [4] it was “inactive”; in experiment [18] it was “inactive”; in [6], “inactive”. The molecule was called inactive in experiment [7], in experiment [8], in experiment [10], in experiment [11], in experiment [12] and in experiment [13]. The outcome was “inactive” in [14]; “inactive” in [16]; “inactive” in [17]; “inactive” with TIMP1, TIMP1 (gene 7076). Further, the concentration at half-maximal activity (AC50) is 34.1 µM (active) in experiment [5], 50 µM (active) in experiment [9] and 28 µM (active) in experiment [15].
